The whole screen tested about 68,000 compounds, of which about 2,700 (4%) showed an effect of 50% or more. What follows is part of a selection rich in strong results, with near analogues and random picks from the rest.
The compounds below were run on Plasmodium berghei (assay: Screen against P. berghei liver stage (PbLuc), transformed with Luciferase, at 2uM). Settings: tested at 2 uM.
Type: functional, HepG2
Work on `CC(=O)N1C[C@@H](F)[C@@H](OCc2nc3ccc(C#N)cc3[nH]2)C1` yielded an INHIBITION of 36.99%. `COc1ccccc1C1Cn2ccnc2CN1Cc1c[nH]nc1C` (centres undefined) showed an INHIBITION of -67.25%. In the case of `CCCn1ccnc1CN1CCc2[nH]cnc2C1Cc1ccccc1` (centres undefined), the INHIBITION is reported as -76.22%. In the case of `Cc1cc(F)ccc1NS(=O)(=O)c1cc2c(c(C(=O)O)c1)OCCO2`, the INHIBITION is reported as -1.02%. `Cc1ccc2c(c1)C(=O)NCC1(CCN(C(=O)c3ccccn3)CC1)O2` was tested, and the INHIBITION was 38.12%. `Cc1nc(C(=O)N2CCN(C(C)c3ccccc3F)CC2)cs1` (centres undefined) gave an INHIBITION of 19.06%. Compound `CC(C)NC(=O)N1CCC2(CCC(=O)N2CCN(C)C)CC1` has an INHIBITION of 16.12%. Compound `CCn1cc(NC(=O)NCC(C)N(C)C)cn1` (centres undefined) has an INHIBITION of -3.58%. `O=C(Cc1ccccc1Cl)Nc1cnn(C2CCOC2)c1` (centres undefined) showed an INHIBITION of 2.49%. `CN(C)C(=O)CN1CCn2cc(Cn3cccn3)nc2C1` showed an INHIBITION of 14.47%. Compound `CN1CCOC(CNCc2ccc(OCc3ccccn3)cc2)C1` (centres undefined) has an INHIBITION of -12.27%. `O=C(CN1C=Nc2ccccc2S1(=O)=O)NCc1ccccc1F` showed an INHIBITION of 68.24%. In the case of `CN(C)C(=O)CN1C[C@H]2CC[C@@H](C1)N(Cc1c(Cl)cncc1Cl)C2`, the INHIBITION is reported as 69.67%. `CC(C)CC(NC(=O)c1ccc[nH]1)C(=O)N1CCC(CO)CC1` (centres undefined) was tested, and the INHIBITION was 20.3%. `CO[C@@H]1CCC[C@@H](NC(=O)C(C)(C)c2cccc(F)c2)[C@H]1O` gave an INHIBITION of -21.9%. Compound `Cc1ccccc1SC1CCN(C(=O)C2[C@H]3CNC[C@@H]23)CC1` (some centres undefined) has an INHIBITION of 2.49%. For `CCS(=O)(=O)N1Cc2c(Cn3ccnc3)nn(C(C)C)c2C1`, the INHIBITION was 3.72%. In the case of `O=C(NC[C@H]1Cn2c(-c3ccccc3)cnc2CO1)C1CC1`, the INHIBITION is reported as 35.6%. With `Cc1ccn2ncc(C(=O)N3CCCC(c4noc(C)n4)C3)c2n1` (centres undefined) the INHIBITION was 50.52%. In the case of `CCCN(CCC)S(=O)(=O)NC(C)C(=O)N(C)C` (centres undefined), the INHIBITION is reported as -9.87%. With `Cc1nccn1C1CCCN(C(=O)c2cc3ccccc3[nH]2)C1` (centres undefined) the INHIBITION was -43.41%. Work on `Cc1cccc(CN2C[C@@H]3CN(C(=O)[C@H]4CCCO4)C[C@@H]3C2=O)c1` yielded an INHIBITION of 19.64%. Work on `COCCN1CCC(C(=O)c2cc(F)ccc2F)CC1` yielded an INHIBITION of -11.34%. Compound `CCS(=O)(=O)N1CCc2ccc(NC(=O)Nc3ccccc3)cc21` has an INHIBITION of 20.38%. `COCc1nc(-c2ccnc(N3CCNCC3)n2)no1` showed an INHIBITION of -8.07%. Work on `Cn1c(-c2ccccc2Cl)nc2cc(C(=O)NC(CO)CO)cnc21` yielded an INHIBITION of 56.89%. Compound `Cc1cccc(Nc2ccc(C3CCCCN3)cn2)n1` (centres undefined) has an INHIBITION of 30.53%. For `Cc1nc(C)c(CN2CCOC[C@H](Oc3ccc(S(C)(=O)=O)cc3)C2)s1`, the INHIBITION was -40.15%. With `Cc1nn(C)c(C)c1-c1cnc(C2CCCN(C)C2)cn1` (centres undefined) the INHIBITION was 22.81%. `CC(C)OCc1cccc(CNc2cnn(C)c(=O)c2Cl)c1` was tested, and the INHIBITION was 4.18%. Compound `CC(C)n1ccnc1CN1CCOC(CCc2ccccc2)C1` (centres undefined) has an INHIBITION of 50.32%. `O=S(=O)(CCc1ccccc1)Nc1cc(Cl)ccn1` gave an INHIBITION of 0.51%. Compound `O=C1CO[C@@H]2CN(CC3CCOC3)C[C@H]2N1Cc1cccc(F)c1` (some centres undefined) has an INHIBITION of -12.84%. `CS(=O)(=O)c1cccc(C(N)c2ccc(F)cc2)c1` (centres undefined) gave an INHIBITION of -19.35%. With `NC(=O)NC(=O)C(c1ccccc1)N1CCN(Cc2ccc(Cl)s2)CC1` (centres undefined) the INHIBITION was -72.31%. `Cc1cnc(C(=O)N2CCCC(n3cncn3)C2)cn1` (centres undefined) was tested, and the INHIBITION was -43.79%. `COc1ccc(CC(=O)NCC(O)c2sccc2C)cc1OC` (centres undefined) gave an INHIBITION of 55.52%. With `CN(C)C(=O)CN(C)C(=O)c1cnc(Cc2ccc(F)cc2)s1` the INHIBITION was 52.08%. Work on `CC(C)COC[C@H]1CC[C@H]2[C@H](CCN2C(=O)c2ccncc2F)O1` yielded an INHIBITION of 55.49%. In the case of `Cn1ccnc1CN1CCOC(Cn2cccn2)C1` (centres undefined), the INHIBITION is reported as 7.01%. Work on `CCc1cnc(N)nc1NC(C)c1ccc(C)c(C)c1` (centres undefined) yielded an INHIBITION of 35.84%. With `CCc1ccccc1C(=O)N1CCCC1CC(=O)c1cnn(C)c1` (centres undefined) the INHIBITION was -7.41%. For `Fc1ccc(CN2CCC3(CC2)CCN(c2ncccn2)CC3)cc1`, the INHIBITION was 26.94%. With `O=C1NC[C@@]2(C(=O)O)CN(Cc3cccc(CN4CCOCC4)c3)C[C@@H]12` the INHIBITION was 34.46%. In the case of `NC(=O)NCCC(=O)N1CCC(c2cc(-c3ccccc3Cl)n[nH]2)CC1`, the INHIBITION is reported as 31.25%. In the case of `COc1ccccc1N1CCN(Cc2nc(C)c(C)o2)CC1`, the INHIBITION is reported as -63.57%. `c1cc(CN2CCOCC3(CCN(CC4CCOCC4)CC3)C2)ccn1` showed an INHIBITION of 26.76%. `COCCN1C[C@H]2[C@@H](C1)N(C(=O)COc1ccccc1)CC[C@H]2OC` showed an INHIBITION of -75.33%. `CCNC(=O)O[C@H]1COCCN(c2nc3ccccc3s2)C1` gave an INHIBITION of 29.85%. `Cc1cc(C)c2nc(CN3CCC(CN)CC3)cc(O)c2c1` gave an INHIBITION of 51.19%. Work on `O=C(NCC(O)(c1cccs1)C1CC1)NC1CCCCC1` (centres undefined) yielded an INHIBITION of -11.54%. `COCCOCC(=O)N1C[C@@H]2CC[C@H](Oc3cccc(F)c3)[C@@H]2C1` was tested, and the INHIBITION was 24.06%. In the case of `O=C(CN1CCN(c2ccnc3c(F)ccc(F)c23)CC1)N1CCCC1`, the INHIBITION is reported as 3.01%. With `COc1cccc(-c2cc(NCCO)nc3[nH]ccc23)n1` the INHIBITION was 0.51%. In the case of `Cc1ccc(NC2CCN(C(=O)c3nccc4ccccc34)CC2)nn1`, the INHIBITION is reported as -27.5%. `CCc1noc(CN(CC(=O)N2CCCCC2)c2ccc(C)cc2)n1` showed an INHIBITION of 38.67%. `O=C(NC1CCCCNC1=O)c1cc2ccccc2[nH]c1=O` (centres undefined) was tested, and the INHIBITION was -0.79%. Compound `Cc1noc(C)c1C(=O)N1CCCCC1c1cc(C)n2ccnc2n1` (centres undefined) has an INHIBITION of 36.98%. In the case of `Cc1c(CN2C[C@@H](O)[C@H](Oc3cccc(F)c3)C2)cnn1C`, the INHIBITION is reported as 55.32%. `CN(CCc1cccs1)CCc1nccs1` gave an INHIBITION of 55.25%. Work on `O=C(O)c1csc(NCCc2ccccc2)n1` yielded an INHIBITION of 55.05%. `CC(C(=O)Nc1ncccn1)N1CCC(n2ccnc2)CC1` (centres undefined) was tested, and the INHIBITION was 61.56%. With `CCN(CC)C[C@H]1CN2CC[C@H]1C[C@@H]2CNC(=O)c1ccco1` the INHIBITION was 31.07%. In the case of `c1ncn(Cc2nnc(C3CCN(CC4CC4)CC3)n2C2CC2)n1`, the INHIBITION is reported as 30.96%.

From ChEMBL document CHEMBL4513216, “Probing the Open Global Health Chemical Diversity Library for Multistage-Active Starting Points for Next-Generation Antimalarials” (ACS Infect Dis, 2020)
